In PubChem BioAssay AID504914 (The Scripps Research Institute Molecular Screening Center, 2011):
This is one part of the list. Unmarked numbers belong to inactive results. No rule for the calls is given here.

Each molecule was assayed against 5-hydroxytryptamine receptor 5A (Homo sapiens) (UniProt P47898) (assay: HTR5A inverse agonists, counter-screen for OPRM1-OPRD1 inverse agonist project, cell-based, luminescence (AID 504914;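 also: 0% = cells with DMSO and 100% = no-cell wells with DMSO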)). Conditions: HTR5A-expressing cells, inverse agonism, at 9.3 µM, stronger effect = higher value.
5-hydroxytryptamine receptor 5A (Homo sapiens), sequence (P47898 whole entry, looked up): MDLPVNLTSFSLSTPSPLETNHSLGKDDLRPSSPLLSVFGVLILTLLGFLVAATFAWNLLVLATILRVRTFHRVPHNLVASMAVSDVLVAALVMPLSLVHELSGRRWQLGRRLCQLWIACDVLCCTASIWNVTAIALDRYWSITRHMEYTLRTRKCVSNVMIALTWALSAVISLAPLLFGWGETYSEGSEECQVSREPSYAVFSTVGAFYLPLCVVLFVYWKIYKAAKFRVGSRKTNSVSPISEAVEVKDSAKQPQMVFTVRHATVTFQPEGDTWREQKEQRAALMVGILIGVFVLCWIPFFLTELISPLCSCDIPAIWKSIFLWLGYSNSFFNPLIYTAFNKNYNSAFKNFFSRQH
Molecule `O=[N+]([O-])/C=C/c1ccc2c(ccn2Cc2ccccc2)c1` has an inhibition of -16.4%.
Work on `COC(=O)Cc1c(-c2[nH]c3ccccc3c2CC(=O)OC)[nH]c2ccccc12` yielded an inhibition of -66.2%.
Work on `Oc1ccc(N=Nc2nccs2)c(O)c1` yielded an inhibition of 23.3%.
`O=C(CCl)NNc1cccc(Cl)n1` showed an inhibition of 8.61%.
In the case of `CCCCC(=O)NNC(=S)NC(=O)C(c1ccccc1)c1ccccc1`, the inhibition is reported as -76%.
With `C=CCn1c(N)c(C(=O)OCC(C)C)c2nc3ccccc3nc21` the inhibition was 10.8%.
Molecule `N#CC1=C(N)C(C#N)(C#N)[C@H](c2ccsc2)[C@H]2COCC=C12` has an inhibition of -8.6%.
Molecule `CCOC(=O)CN1C(=O)C(=O)c2cc(C)ccc21` has an inhibition of 12.5%.
Work on `CN(c1ccccc1)S(=O)(=O)c1ccc(NC(=O)COc2ccccc2)cc1` yielded an inhibition of -4.8%.
Molecule `CSCCC(NC(=O)COc1ccccc1)C(=O)OCC(=O)c1cc2ccccc2o1` (stereo unspecified) has an inhibition of 12%.
`CCOC(=O)CN1C(=O)C(O)(CC(=O)c2ccccn2)c2ccccc21` (stereo unspecified) was tested, and the inhibition was 10.2%.
For `CN(O)C(=S)c1ccccc1`, the inhibition was 26.7%.
In the case of `Cc1ccc(NC2(C#N)C(=O)Nc3ccccc32)cc1` (stereo unspecified), the inhibition is reported as -97.2%.
For `CCOc1ccc(NC(=O)c2cccc3c2C(=O)N(CC2CCCO2)C3)cc1` (stereo unspecified), the inhibition was -4.42%.
`O=C1C(=O)N(c2ccccc2)c2ccccc21` gave an inhibition of 19%.
For `COc1cc(NS(=O)(=O)c2ccc3ccccc3c2)c2ncccc2c1`, the inhibition was -111%.
`Cc1ccc(C(=O)CNc2ccc(F)cc2)cc1` gave an inhibition of -0.52%.
`Cc1cccc2c1N(CC(=O)OC(C)C)C(=O)C2=O` gave an inhibition of -14.5%.
Molecule `Cc1cccc(C)c1NC(=O)C(Cl)C(=O)c1ccccc1` (stereo unspecified) has an inhibition of -75.6%.
`Cc1cccc(N=Nc2c(O)[nH]c3ccc(F)cc23)c1` was tested, and the inhibition was 22.6%.
`CN(C)/C=C1/Nc2ccccc2C1=O` was tested, and the inhibition was 5.59%.
With `Cc1cccc2c1N(CCOc1ccccc1)C(=O)C2=O` the inhibition was 10.3%.
`Cc1ccc(NNC(=O)c2cccs2)cc1Cl` was tested, and the inhibition was -15%.
With `O=C1C(=O)N(CC2COc3ccccc3O2)c2ccccc21` (stereo unspecified) the inhibition was 12%.
`CC(C)OC(=O)CN1C(=O)C(=O)c2ccccc21` was tested, and the inhibition was 4.72%.
Molecule `Cc1ccc2c(c1)C(O)(CC(=O)c1cccnc1)C(=O)N2` (stereo unspecified) has an inhibition of 0%.
